# Experimental data taken from the supplement of paper PMC10849652.
# About 8,800 targets were measured; listed, in parts, are those with a hit and a random draw of the rest. About 0.5% of all pairs of compound and target were hits. A number with no mark means an inactive call.
# Tests used:
# Assay in all cases: log2 fold change, soluble protein after heating vs DMSO (PISA); higher = thermal stabilisation; K562 lysate, 10 uM; active = over 0.2 and 3.5 SD of the protein, either way, in both replicates (recomputed)
# alvocidib = compound: CN1CC[C@H](c2c(O)cc(O)c3c(=O)cc(-c4ccccc4Cl)oc23)[C@H](O)C1 [alvocidib]
# In short: (§1)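 Soluble protein was defined as the supernatant remaining after 21,000xg for 90 min, following pooling of heated aliquots and adjustment to 0.5% NP-40 at 4°C. Before that, crude K562 extract at 1 mg/mL protein in PBS pH 7.4 with 1 mM MgCl2 was treated with 10 μM compound for 30 min and heated for 3 min across 48°C-58°C. Quantification used TMTpro 16plex LC-MS/MS with channel sums equalised, and values are log-two fold changes in thermal stability relative to solvent controls from duplicates.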
# Tubastatin A = compound: CN1CCc2c(c3ccccc3n2Cc2ccc(C(=O)NO)cc2)C1 [Tubastatin A]
# In short: as §1
# [1] = compound: CNC(=O)C1=CC=CC=C1NC2=NC(=NC=C2Cl)NC3=C(C=C(C=C3)N4CCOCC4)OC
# In short: as §1
# defactinib = compound: CNC(=O)c1ccc(Nc2ncc(C(F)(F)F)c(NCc3nccnc3N(C)S(C)(=O)=O)n2)cc1 [defactinib]
# In short: as §1
# [2] = compound: CNc1nc(-c2ccc3c(N)n[nH]c3c2)cc(N2C[C@@H](C(=O)NC3CCCCC3)CC[C@H]2C)n1
# In short: as §1
# encorafenib = compound: COC(=O)N[C@@H](C)CNc1nccc(-c2cn(C(C)C)nc2-c2cc(Cl)cc(NS(C)(=O)=O)c2F)n1 [encorafenib]
# In short: as §1
# [3] = compound: COC(=O)[C@H](CCSC)NC(=O)C1=C(C=C(C=C1)NC[C@H](CS)N)C2=CC=CC=C2
# In short: as §1
# alisertib = compound: COc1cc(Nc2ncc3c(n2)-c2ccc(Cl)cc2C(c2c(F)cccc2OC)=NC3)ccc1C(=O)O [alisertib]
# In short: as §1
# [4] = compound: COc1cc2nc(-c3cc(F)ccc3O)nc(N[C@@H]3CNC[C@H]3C(C)(C)O)c2cc1OC
# In short: as §1
# gefitinib = compound: COc1cc2ncnc(Nc3ccc(F)c(Cl)c3)c2cc1OCCCN1CCOCC1 [gefitinib]
# In short: as §1
# UniProt P12081, sequence (P12081 whole entry, looked up): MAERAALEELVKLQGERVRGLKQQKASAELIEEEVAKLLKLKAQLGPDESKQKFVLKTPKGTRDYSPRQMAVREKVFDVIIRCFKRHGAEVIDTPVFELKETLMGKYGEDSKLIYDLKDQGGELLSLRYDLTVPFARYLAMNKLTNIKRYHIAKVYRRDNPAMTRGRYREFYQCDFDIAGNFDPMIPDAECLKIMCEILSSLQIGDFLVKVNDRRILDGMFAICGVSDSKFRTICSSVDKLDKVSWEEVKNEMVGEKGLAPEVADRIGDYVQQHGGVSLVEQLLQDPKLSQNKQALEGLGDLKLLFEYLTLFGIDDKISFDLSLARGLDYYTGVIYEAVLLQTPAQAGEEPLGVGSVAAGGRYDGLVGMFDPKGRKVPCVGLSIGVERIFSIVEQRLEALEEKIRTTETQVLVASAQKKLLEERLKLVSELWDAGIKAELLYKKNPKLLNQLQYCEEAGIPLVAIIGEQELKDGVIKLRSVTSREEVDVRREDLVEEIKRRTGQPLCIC
# UniProt Q9NVX0, sequence (Q9NVX0 whole entry, looked up): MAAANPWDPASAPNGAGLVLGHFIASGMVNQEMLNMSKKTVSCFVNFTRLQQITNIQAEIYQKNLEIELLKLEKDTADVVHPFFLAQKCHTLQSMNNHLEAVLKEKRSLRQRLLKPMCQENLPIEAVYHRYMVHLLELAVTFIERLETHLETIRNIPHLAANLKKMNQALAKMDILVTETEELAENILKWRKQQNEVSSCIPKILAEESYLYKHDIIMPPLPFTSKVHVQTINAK
# UniProt P11142, sequence (P11142 whole entry, looked up): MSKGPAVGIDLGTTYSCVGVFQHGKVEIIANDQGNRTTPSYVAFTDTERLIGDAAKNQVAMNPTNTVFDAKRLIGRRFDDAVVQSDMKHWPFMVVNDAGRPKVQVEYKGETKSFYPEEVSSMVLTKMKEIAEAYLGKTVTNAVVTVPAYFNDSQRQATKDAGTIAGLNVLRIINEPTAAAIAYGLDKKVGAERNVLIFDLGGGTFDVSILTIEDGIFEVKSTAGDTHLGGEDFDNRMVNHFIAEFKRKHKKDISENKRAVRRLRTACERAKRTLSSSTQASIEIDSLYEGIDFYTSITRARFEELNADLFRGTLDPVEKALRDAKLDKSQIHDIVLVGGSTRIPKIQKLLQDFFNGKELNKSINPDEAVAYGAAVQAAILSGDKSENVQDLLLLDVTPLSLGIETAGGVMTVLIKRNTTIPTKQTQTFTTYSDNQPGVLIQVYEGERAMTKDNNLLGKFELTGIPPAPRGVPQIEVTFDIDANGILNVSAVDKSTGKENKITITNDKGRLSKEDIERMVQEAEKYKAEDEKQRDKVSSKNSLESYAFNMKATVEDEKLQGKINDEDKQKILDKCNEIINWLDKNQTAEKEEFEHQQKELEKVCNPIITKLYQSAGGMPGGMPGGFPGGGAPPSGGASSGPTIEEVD
# UniProt O00425, sequence (O00425 whole entry, looked up): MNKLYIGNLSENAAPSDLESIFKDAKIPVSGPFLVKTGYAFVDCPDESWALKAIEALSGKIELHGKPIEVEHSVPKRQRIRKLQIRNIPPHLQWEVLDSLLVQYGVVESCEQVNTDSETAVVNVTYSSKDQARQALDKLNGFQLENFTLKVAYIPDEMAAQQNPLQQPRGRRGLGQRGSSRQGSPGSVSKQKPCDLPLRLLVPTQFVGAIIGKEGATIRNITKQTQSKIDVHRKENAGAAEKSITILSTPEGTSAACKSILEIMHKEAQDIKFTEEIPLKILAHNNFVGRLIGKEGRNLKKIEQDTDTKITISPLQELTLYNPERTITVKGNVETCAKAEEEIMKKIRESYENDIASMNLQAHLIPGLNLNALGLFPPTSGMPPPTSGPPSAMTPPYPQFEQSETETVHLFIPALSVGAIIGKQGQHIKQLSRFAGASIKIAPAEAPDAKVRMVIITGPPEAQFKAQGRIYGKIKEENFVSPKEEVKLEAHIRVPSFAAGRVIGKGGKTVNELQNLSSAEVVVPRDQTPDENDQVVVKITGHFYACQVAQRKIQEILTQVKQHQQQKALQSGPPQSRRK
# UniProt P50747, sequence (P50747 whole entry, looked up): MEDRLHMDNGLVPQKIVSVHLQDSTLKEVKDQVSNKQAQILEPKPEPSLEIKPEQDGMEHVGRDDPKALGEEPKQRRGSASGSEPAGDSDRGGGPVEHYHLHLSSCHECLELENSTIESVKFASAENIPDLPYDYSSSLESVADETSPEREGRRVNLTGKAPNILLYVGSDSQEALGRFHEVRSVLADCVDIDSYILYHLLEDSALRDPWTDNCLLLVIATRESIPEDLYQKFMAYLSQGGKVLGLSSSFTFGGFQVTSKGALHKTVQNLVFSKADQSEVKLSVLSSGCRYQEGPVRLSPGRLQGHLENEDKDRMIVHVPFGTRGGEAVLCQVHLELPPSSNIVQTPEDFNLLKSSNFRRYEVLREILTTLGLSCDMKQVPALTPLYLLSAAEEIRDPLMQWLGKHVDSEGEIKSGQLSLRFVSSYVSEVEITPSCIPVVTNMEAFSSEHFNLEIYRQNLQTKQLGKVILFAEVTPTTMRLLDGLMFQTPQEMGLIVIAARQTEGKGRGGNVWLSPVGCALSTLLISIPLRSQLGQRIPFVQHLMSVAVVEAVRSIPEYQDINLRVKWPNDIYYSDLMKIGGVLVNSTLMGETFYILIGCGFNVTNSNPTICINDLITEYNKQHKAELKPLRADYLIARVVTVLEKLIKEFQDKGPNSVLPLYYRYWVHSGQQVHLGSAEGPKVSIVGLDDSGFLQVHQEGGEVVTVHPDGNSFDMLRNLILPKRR
# UniProt Q96SY0, sequence (Q96SY0 whole entry, looked up): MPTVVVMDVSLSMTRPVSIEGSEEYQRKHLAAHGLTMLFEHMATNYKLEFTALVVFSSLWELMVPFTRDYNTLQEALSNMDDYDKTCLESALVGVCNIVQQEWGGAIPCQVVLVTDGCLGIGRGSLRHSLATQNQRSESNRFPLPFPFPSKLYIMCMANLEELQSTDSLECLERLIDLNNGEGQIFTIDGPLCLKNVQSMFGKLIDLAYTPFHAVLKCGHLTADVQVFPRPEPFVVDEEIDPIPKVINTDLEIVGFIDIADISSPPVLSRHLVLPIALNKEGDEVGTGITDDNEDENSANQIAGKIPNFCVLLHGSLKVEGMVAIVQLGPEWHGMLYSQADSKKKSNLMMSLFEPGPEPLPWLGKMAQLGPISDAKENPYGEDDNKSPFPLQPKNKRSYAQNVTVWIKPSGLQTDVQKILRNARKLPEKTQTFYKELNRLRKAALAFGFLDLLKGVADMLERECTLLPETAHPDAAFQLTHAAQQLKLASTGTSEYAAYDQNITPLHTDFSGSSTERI
# UniProt Q9H1B7, sequence (Q9H1B7 whole entry, looked up): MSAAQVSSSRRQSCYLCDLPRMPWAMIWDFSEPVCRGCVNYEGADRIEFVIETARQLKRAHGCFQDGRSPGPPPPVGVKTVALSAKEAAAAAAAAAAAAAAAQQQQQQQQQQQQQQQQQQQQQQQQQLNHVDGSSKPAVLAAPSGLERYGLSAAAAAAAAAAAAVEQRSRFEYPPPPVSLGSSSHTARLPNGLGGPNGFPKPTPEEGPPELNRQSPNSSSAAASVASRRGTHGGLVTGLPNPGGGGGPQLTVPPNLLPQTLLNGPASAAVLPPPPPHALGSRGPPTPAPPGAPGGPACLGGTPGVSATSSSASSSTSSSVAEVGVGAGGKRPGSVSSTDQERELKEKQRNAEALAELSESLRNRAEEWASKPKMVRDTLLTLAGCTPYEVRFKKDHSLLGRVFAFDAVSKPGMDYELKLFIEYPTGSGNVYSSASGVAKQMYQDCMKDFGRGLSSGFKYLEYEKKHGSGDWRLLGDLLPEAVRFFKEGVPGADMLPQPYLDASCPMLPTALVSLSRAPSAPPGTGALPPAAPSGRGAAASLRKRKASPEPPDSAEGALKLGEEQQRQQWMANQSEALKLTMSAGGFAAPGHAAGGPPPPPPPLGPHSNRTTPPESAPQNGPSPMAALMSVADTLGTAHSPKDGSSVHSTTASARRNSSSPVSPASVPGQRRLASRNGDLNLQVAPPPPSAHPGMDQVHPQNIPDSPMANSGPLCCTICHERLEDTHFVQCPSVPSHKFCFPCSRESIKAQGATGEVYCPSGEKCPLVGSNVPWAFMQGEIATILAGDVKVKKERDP
# UniProt Q92759, sequence (Q92759 whole entry, looked up): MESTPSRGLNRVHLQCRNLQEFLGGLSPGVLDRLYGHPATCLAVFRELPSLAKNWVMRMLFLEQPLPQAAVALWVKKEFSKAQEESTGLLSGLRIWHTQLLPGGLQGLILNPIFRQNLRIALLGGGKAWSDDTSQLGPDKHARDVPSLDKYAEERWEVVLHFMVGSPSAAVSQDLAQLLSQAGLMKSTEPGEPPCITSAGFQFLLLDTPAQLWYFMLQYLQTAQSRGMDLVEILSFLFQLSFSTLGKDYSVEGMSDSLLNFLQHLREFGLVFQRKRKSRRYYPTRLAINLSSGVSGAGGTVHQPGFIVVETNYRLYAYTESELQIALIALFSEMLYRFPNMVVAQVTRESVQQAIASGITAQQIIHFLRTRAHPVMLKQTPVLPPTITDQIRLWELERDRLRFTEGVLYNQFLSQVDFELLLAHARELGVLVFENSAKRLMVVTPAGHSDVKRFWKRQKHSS
# UniProt Q9BQQ3, sequence (Q9BQQ3 whole entry, looked up): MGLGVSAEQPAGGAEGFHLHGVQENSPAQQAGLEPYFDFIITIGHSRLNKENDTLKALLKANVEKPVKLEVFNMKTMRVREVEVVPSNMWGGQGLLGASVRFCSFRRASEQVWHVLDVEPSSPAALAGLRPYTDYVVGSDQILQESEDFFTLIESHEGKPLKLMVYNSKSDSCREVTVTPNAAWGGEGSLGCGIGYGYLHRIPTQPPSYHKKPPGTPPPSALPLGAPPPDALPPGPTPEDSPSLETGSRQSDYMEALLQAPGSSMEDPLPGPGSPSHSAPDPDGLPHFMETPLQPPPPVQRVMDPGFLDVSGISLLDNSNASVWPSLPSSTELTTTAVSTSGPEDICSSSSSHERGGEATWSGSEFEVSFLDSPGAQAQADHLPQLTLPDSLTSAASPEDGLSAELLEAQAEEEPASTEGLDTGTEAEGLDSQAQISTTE
Target,log2 fold change (alvocidib),log2 fold change (Tubastatin A),log2 fold change [1],log2 fold change (defactinib),log2 fold change [2],log2 fold change (encorafenib),log2 fold change [3],log2 fold change (alisertib),log2 fold change [4],log2 fold change (gefitinib)
IRF2BP1 (UniProt Q8IU81),-0.029,-0.047,0.095,0.045,0.091,0.025,0.117,0.042,0.038,-0.003
HARS (UniProt P12081),0,0.001,-0.02,-0.02,-0.054,-0.03,0.254 (active),0.003,0.015,0.007
HAUS2 (UniProt Q9NVX0),0.069,-0.079,0.041,-0.171,-0.047,0.088,0.043,-0.037,0.014,-0.049
INPPL1 (UniProt O15357),-0.001,-0.177,0.039,0,-0.001,0.009,0.037,0.036,-0.013,0.01
GPA33 (UniProt Q99795),-0.349,0.103,-0.076,-0.099,-0.193,0.053,-0.027,0.071,0.039,0.125
GORASP1 (UniProt Q9BQQ3),-0.052,-0.035,0.018,0.008,-0.071,0.108,-0.009,-0.037,0.076,0.016
INTS14 (UniProt Q96SY0),-0.001,-0.066,0.032,0.025,0.02,0.006,-0.1,-0.018,0.015,-0.003
HSPA8 (UniProt P11142),0.005,0.056,-0.036,-0.003,-0.019,-0.004,0.009,0.002,-0.004,0.008
HDAC3 (UniProt O15379),0.005,-0.039,0.013,-0.023,0.069,0.008,-0.057,0.02,-0.015,0.014
HMGN5 (UniProt P82970),0.04,0.045,-0.029,0.051,0.018,-0.029,-0.023,-0.036,0.006,-0.028
GSK3A (UniProt P49840),0.53 (active),-0.089,0.05,0.353,-0.042,0.161,-0.118,-0.03,-0.015,0.003
HNRNPL (UniProt P14866),0.035,-0.174,0.016,0.015,-0.02,0,0.073,-0.026,-0.007,-0.019
KHK isoform 2 (UniProt P50053),0.058,-0.001,-0.057,-0.038,-0.068,0.03,-0.02,0.008,0.083,-0.038
IRF2BPL (UniProt Q9H1B7),-0.076,-0.047,0.01,-0.007,0.048,-0.017,-0.06,-0.031,-0.013,-0.05
GTF2H1 (UniProt P32780),-0.053,-0.023,0.05,0.041,0.031,-0.004,-0.059,0.065,-0.021,-0.015
HAUS3 (UniProt Q68CZ6),-0.022,-0.159,0.043,-0.023,-0.021,0.026,0.065,0.014,0.003,-0.011
GTF2H4 (UniProt Q92759),0.005,-0.069,0.018,0.085,-0.01,0.025,-0.015,0.016,0.02,-0.022
GRK6 isoform 2 (UniProt P43250),-0.05,0.074,0.007,0.034,0.148,-0.082,0.043,-0.04,-0.015,0.064
GIT1 (UniProt Q9Y2X7),0.015,-0.04,0.022,0.023,-0.084,0.002,0.026,0.05,-0.011,-0.031
INTS8 (UniProt Q75QN2),-0.011,-0.013,0.083,0.084,0.011,0.098,-0.111,-0.008,-0.033,-0.04
HIST2H2AA3 (UniProt Q6FI13),0.202,0.092,-0.002,-0.032,0.277,-0.027,0.086,-0.097,-0.027,-0.086
HLCS (UniProt P50747),-0.015,0.036,0.018,0.017,0.025,0.003,0.053,-0.01,0.038,0.013
INTS3 (UniProt Q68E01),-0.003,0.012,0.003,0.012,-0.002,-0.027,0.072,-0.031,0.005,0.047
HAUS8 (UniProt Q9BT25),0.067,-0.173,-0.012,-0.06,0.064,0.063,-0.004,-0.063,-0.075,-0.031
KCT2 (UniProt Q8NC54),-0.137,0.029,-0.001,-0.012,0.013,0.031,-0.035,0.077,0,-0.037
INTS1 (UniProt Q8N201),0.009,-0.028,0.013,0.019,0.004,0.028,-0.018,0.021,0.007,-0.04
HSPA14 (UniProt Q0VDF9),0.001,-0.081,0.01,0.012,-0.011,-0.004,0.153,0.028,0,0.02
HK2 (UniProt P52789),0.006,-0.17,0.024,0.017,-0.006,0,0.165,0.023,-0.031,-0.016
IGF2BP3 (UniProt O00425),0.012,-0.147,-0.022,-0.028,-0.016,-0.022,0.218,0.006,-0.003,-0.017
GPR108 (UniProt Q9NPR9),-0.068,-0.034,0.075,0,0.014,0.11,-0.066,0.001,0.047,0.002
